BoNT A protease – BoNT/A light chain protease inhibitors, primary screen, biochemical, flow cytometry, MLPCN library; Botulinum neurotoxin type A light chain protease (Clostridium botulinum A str. ATCC 3502); multiplex microsphere protease substrate cleavage; inhibition, % at 10 µM; 360,000 compounds, 0.17% hits; AID 588499, 2011; also: plate controls were buffer without enzyme for full effect and enzyme alone for no effect
VHR inh abs – VHR1 phosphatase inhibitors, primary screen, biochemical, absorbance, uHTS; recombinant VHR phosphatase, pNPP absorbance; inhibition, % at 13.3 µM; 290,000 compounds, 0.52% hits; AID 1654, 2009; in the data active = inhibition above about 50%
Anthrax LF prot – Bacillus anthracis LF protease inhibitors, primary screen, biochemical, multiplex microsphere, MLPCN library. Lethal factor (Bacillus anthracis), P15917. AID 588501, 2011. multiplex microsphere protease cleavage assay. inhibition, % at 10 µM. 360,000 compounds, 0.12% hits; also: plate controls were buffer without enzyme for full effect and enzyme alone for no effect
Target sequence (P15917 whole entry, looked up): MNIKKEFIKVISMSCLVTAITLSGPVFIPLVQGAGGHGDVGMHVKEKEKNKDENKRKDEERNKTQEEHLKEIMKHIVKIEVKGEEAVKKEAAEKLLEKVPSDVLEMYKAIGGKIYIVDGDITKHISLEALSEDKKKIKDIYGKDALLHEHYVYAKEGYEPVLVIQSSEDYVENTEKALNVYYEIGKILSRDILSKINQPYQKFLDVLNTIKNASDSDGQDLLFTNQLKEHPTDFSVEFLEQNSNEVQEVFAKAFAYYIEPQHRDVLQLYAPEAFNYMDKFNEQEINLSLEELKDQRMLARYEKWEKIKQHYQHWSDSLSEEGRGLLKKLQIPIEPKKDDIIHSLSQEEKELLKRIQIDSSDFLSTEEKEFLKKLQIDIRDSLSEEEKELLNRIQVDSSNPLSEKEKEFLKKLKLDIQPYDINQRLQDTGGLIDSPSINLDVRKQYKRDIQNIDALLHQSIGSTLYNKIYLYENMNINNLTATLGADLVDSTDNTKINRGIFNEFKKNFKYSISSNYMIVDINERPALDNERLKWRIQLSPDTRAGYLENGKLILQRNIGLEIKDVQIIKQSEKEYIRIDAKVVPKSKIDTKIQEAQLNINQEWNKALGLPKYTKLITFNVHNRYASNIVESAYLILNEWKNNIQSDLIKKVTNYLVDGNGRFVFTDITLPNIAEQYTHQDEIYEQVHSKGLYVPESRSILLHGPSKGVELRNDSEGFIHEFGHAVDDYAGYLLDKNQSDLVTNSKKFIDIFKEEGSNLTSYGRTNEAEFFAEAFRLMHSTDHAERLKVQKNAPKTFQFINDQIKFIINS
MazEF act – activators of E. coli MazEF toxin-antitoxin RNase, primary screen, biochemical, fluorescence, uHTS | AID 504720, 2011 | activation, % at 20 µM | 350,000 compounds, 0.32% hits | FAM/BHQ RNA-DNA oligo cleavage fluorescence, 5 h; in the data active = activation above about 50%
BoNT F protease – BoNT/F light chain protease inhibitors, primary screen, biochemical, flow cytometry, MLPCN library | AID 588497, 2011 | Multiplex microsphere protease cleavage assay | Botulinum neurotoxin type F light chain protease (Clostridium botulinum) | 360,000 compounds, 0.22% hits | inhibition, % at 10 µM; in the data active = inhibition above about 35%, passing the limit was not always enough; inconclusive = no clear call, values can overlap the other calls; also: plate controls were buffer without enzyme for full effect and enzyme alone for no effect
Bead autofluor – counter-screen for toxin protease inhibitors: compound fluorescence; fluorescence intensity (concentration not given with the values); AID 624483; compound autofluorescence counterscreen, microsphere flow cytometry; stronger effect = higher value; 360,000 compounds, 3.1% hits; in the data active = fluorescence intensity above about 16000; inconclusive = no clear call, values can overlap the other calls
* = called active by the depositor; ? = inconclusive; / = no result given. A selection: hits, their analogues and other compounds. The true share with any hit is near 4%. Rule as the data show it, unless noted: active = inhibition above about 30%; inconclusive = no clear call, values can overlap the other calls; inactive = below that.

SMILES | BoNT A protease | VHR inh abs | Anthrax LF prot | MazEF act | BoNT F protease | Bead autofluor
Cc1[nH]n(-c2ccccc2)c(=O)c1/C=N/NC(=O)c1cccc([N+](=O)[O-])c1 | -0.9 | 28.2 | -3.5 | -7.6 | -0.1 | 3359
CCNc1oc(-c2ccc(OC)cc2)nc1S(=O)(=O)c1ccc(Br)cc1 | ? | 28.6 | -1.0 | -11.9 | -6.6 | 21449*
CC(C)C(=O)Nc1cccc(C(=O)NCc2ccc3c(c2)OCO3)c1 | -0.6 | 22.0 | 0.7 | 5.8 | 2.8 | 9948
OCCNc1nc2ccccc2nc1NCCO | 1.8 | 16.3 | 1.8 | 7.6 | ? | 3415
COC(=O)c1ccccc1NC(=O)Cn1cnc2c(cnn2-c2ccc(C)c(C)c2)c1=O | / | / | / | 17.1 | / | /
CCOC(=O)C1(Cc2cccc(OC)c2)CCCN(C(=O)c2cc(CC(C)C)[nH]n2)C1 (centres undefined) | -2.6 | 9.7 | -0.8 | -1.4 | -9.8 | 4785
CCCCCc1nnc(N)s1 | -1.0 | 15.2 | -4.2 | -0.7 | -1.2 | 16328*
O=C(NCCc1ccc(C(F)(F)F)cc1)C1CCC(=O)N(CCc2cccc(F)c2)C1 (centres undefined) | -1.0 | 10.5 | -2.9 | 64.1* | -4.1 | 6453
CCC(Oc1ccccc1)C(=O)Nc1ccc(S(=O)(=O)NCC2CCCO2)cc1 (centres undefined) | 1.1 | 18.2 | -3.5 | 2.1 | 0.6 | 20336*
Cc1ccc(S(=O)(=O)c2cc3c(=O)n4ccccc4nc3n(CCc3ccccc3)c2=N)cc1 | 0.8 | -3.8 | 1.4 | 71.7* | 9.1 | 6600
Cc1cc(C(=O)CSc2n[nH]c(N)n2)c(C)n1-c1ccccc1 | 1.2 | 28.6 | -0.7 | 4.3 | 2.6 | 16214*
COc1ccc(CNC(=O)CCC(=O)N2C[C@H]3C[C@H](C2)c2cccc(=O)n2C3)cc1OC | -0.3 | 8.8 | -11.3 | 2.2 | -9.1 | 3946
CCOc1ccc(NC(=O)N2CCC(c3ccc(C)cc3)C2)cc1 (centres undefined) | -0.8 | 20.8 | -3.5 | 1.9 | 0.6 | 22970*
Nc1nc(CSc2nc3ccccc3s2)nc(N2CCOCC2)n1 | 1.8 | 53.0* | -7.1 | -2.0 | -0.9 | 3743
O=c1c2c(ncn2C2CCCC2)n(Cc2ccccc2)c(=O)n1CCOc1ccccc1 | 0.2 | -0.3 | -0.2 | -7.5 | -1.1 | 2138
CN(C)c1ccc(C(=O)c2ccccc2)cc1 | -1.6 | -2.4 | -2.2 | 2.1 | -3.3 | 17206*
CC(=O)NC(=S)Nc1ccc(NC(=O)COc2ccc(Cl)cc2Cl)cc1 | 0.2 | 13.0 | -3.5 | -6.3 | -2.4 | 4217
COc1ccc(/C=C/C(=O)OCC(=O)NCCc2ccccc2)c(OC)c1 | -0.6 | / | -3.3 | -1.6 | 0.6 | 3482
CSc1nc2ccc(Br)cc2[nH]1 | -1.0 | 48.7 | -2.8 | 6.9 | -5.0 | 4612
O=c1oc2c(CN3CCOCC3)c(O)ccc2c2c1CCC2 | -3.8 | 13.4 | -0.3 | 6.6 | -6.6 | 20943*
C/C(=N\NC(=O)c1ccncc1)C12CC3CC(CC(C3)C1)C2 | 0.2 | 8.1 | -2.5 | 0.2 | -0.8 | 2136
CCOC(=O)C1=C(C)NC(C)=C(C(=O)OCC)C1/C=C/c1ccccc1 | 2.8 | -0.9 | 0.6 | -4.1 | 2.3 | 22125*
COc1ccc(CCNc2oc(Cc3cccc4ccccc34)nc2C#N)cc1OC | -0.7 | -5.1 | -11.7 | -2.4 | 1.5 | 3533
Cc1c(N=Nc2c(-c3ccc([N+](=O)[O-])cc3)[nH]n(C(N)=S)c2=O)cccc1[N+](=O)[O-] | -2.2 | / | -6.0 | -11.4 | -3.9 | 4176
CCOc1cc(/C=C2\CCC/C(=C\c3cc(Cl)c(O)c(OCC)c3)C2=O)cc(Cl)c1O | 4.2 | 25.5 | 3.0 | -15.8 | -5.8 | 2663
SMILES | BoNT A protease | VHR inh abs | Anthrax LF prot | MazEF act | BoNT F protease | Bead autofluor
c1ccc(OCCn2cnc3ccccc32)cc1 | ? | -0.9 | -4.1 | 4.2 | 24.6 | 17262*
COc1ccc(OC)c(NC=C2C(=O)OC3(CCCCC3)OC2=O)c1 | 9.5 | 39.6 | 2.4 | 0.4 | 13.6 | 18401*
COc1cc(NC(=O)c2noc3c2CCC3)c(OC)cc1Cl | 3.2 | -11.2 | -1.3 | -3.4 | 2.9 | 19679*
CC(=O)Nc1nc(COc2ccccc2)cs1 | -0.5 | -11.2 | 0.1 | 1.7 | 2.0 | 11092
CC(C)C(=O)Nc1ccc(C(=O)Nc2ccc(S(=O)(=O)N3CCOCC3)cc2)cc1 | 5.2 | 26.1 | 15.6 | 5.9 | ? | 3236
Cc1ccc(C(=O)Nc2nc3ccccc3s2)s1 | -0.8 | 3.5 | -0.9 | 16.8 | -1.4 | 22825*
Nc1nnc(SCC(=O)Nc2nccs2)s1 | 3.3 | -34.7 | 6.7 | -16.9 | 22.1 | 3694
O=C(Nc1ccccc1)c1nn(-c2ccccc2)c(=O)cc1C(F)(F)F | -0.5 | 13.2 | -1.0 | 380.8* | -1.3 | 2834
O=S(=O)(Nc1ccccc1N1CCOCC1)c1ccccc1C(F)(F)F | -4.4 | / | 2.6 | 6.0 | -20.1 | 6508
CCCn1c(CN(Cc2ccccc2)Cc2ccccc2)nc2c1c(=O)n(C)c(=O)n2C | 0.0 | 3.4 | -2.7 | 16.2 | -1.1 | 5821
O=C(OCc1nnc(-c2ccccc2)o1)c1ccc(CO)cc1 | -0.2 | 14.5 | -6.4 | -2.0 | -4.0 | 3270
COc1cc(-c2[nH]nc3c2C(c2ccoc2)C(C#N)=C(N)O3)cc(OC)c1OC (centres undefined) | 0.1 | 44.1 | -5.4 | -2.2 | -11.4 | 2760
CCN(CC)S(=O)(=O)c1cc(NC(=O)C(=O)c2c(-c3ccccc3)cc3ccccn23)ccc1C | -3.7 | 10.4 | -3.0 | 8.5 | -10.2 | 25900*
Cc1ccc(S(=O)(=O)N/N=C/c2ccc(O)cc2O)cc1[N+](=O)[O-] | 0.8 | -17.0 | -6.1 | 4.3 | 0.1 | 4361
COc1ccc(NC(=O)CCNS(=O)(=O)c2ccccc2F)cc1S(=O)(=O)N1CCOCC1 | -0.5 | / | -3.0 | 10.5 | 3.6 | 3026
COc1ccc(C2N(C(=O)CN3CCOCC3)CCN2S(=O)(=O)c2ccccc2)cc1 (centres undefined) | ? | 22.4 | -3.8 | 4.1 | -3.7 | 22919*
CN(C)/C=C/C(=O)c1cccc(Cl)c1 | -1.3 | -0.1 | -3.5 | 8.8 | -4.8 | 16675*
COc1ccccc1N1CCc2c(C)nc3c(OC)cccc3c21 | -1.6 | 7.2 | 1.3 | 16.2 | -5.8 | 22775*
Cc1cc(NC(=O)CSc2nnc(-c3ccco3)n2Cc2ccco2)no1 | 1.4 | 15.3 | -9.7 | 1.8 | 3.4 | 19201*
Cc1ccc(C)c(S(=O)(=O)N2CCN(C(=O)C(C)Sc3ccccc3)CC2)c1 (centres undefined) | 0.2 | 11.2 | -2.1 | 1.6 | -5.1 | 4700
COc1ccc(C(=O)OCCc2sc[n+](CC(=O)c3ccccc3)c2C)cc1 | -1.8 | 33.9 | -12.1 | 16.9 | 3.8 | 4260
O=C(N/C(=C\c1cccs1)C(=O)N1CCOCC1)c1ccco1 | -0.3 | 28.2 | 0.7 | 1.8 | -0.1 | 2625
COc1ccccc1OC(C)C(=O)O (centres undefined) | 0.9 | 6.0 | -0.4 | 8.3 | 0.9 | 20529*
CN(C)c1ccc(C(=O)/C=C/c2ccccc2)cc1 | 7.1 | 18.1 | 2.4 | 458.9* | 2.3 | 1998

Compound activity (PubChem BioAssay)
